Test results as given in PubChem BioAssay (Tox21).
Inconclusive results are not listed. Calls of active or inactive are those of the source. Unless noted, calls follow the shape of the full dose curve.

Key:
[1] = Nuclear factor erythroid 2-related factor 2/antioxidant responsive element (Nrf2/ARE) small molecule agonists: qHTS cell viability counter screen in human keratinocytes (AID 1919968; active = well fitted cell-killing curve with a large enough effect in the repeat runs; also: nearly all actives have a fitted effect of over 55% in size)
Outline: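 After a 5 h attachment period, ARE-reporter keratinocytes were dosed with compounds in DMSO and then cultured 23 h at 37 C. Cell viability came from CellTiter-Fluor signal read after a further 1 h.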

[2] = Nuclear factor erythroid 2-related factor 2/antioxidant responsive element (Nrf2/ARE) small molecule agonists: luciferase reporter gene qHTS assay in human keratinocytes (AID 1919969); also: nearly all actives have a fitted effect of over 35% in size
[3] = G protein-coupled receptor (GPCR) small molecule agonists, calcium flux assay: HEK293 wild type cell line counter screen (AID 1920065)
Outline: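 Calcium-sensitive dye, loaded 1 h at 37 C into cells cultured 18 h, reports compound-evoked calcium release as fluorescence (Ex/Em 480/540), measured over 3 min. Agonist mode; 15-point titrations, triplicate.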

[4] = p53 small molecule agonists, cell-based qHTS assay with human liver microsomes (AID 1963577);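 also: p53 response element beta-lactamase reporter cells with liver microsomes plus NADPH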
Outline: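 16 h, 37 C exposure of p53RE-bla cells to compounds with human liver microsomes and NADPH (0.5 mg/mL final each); detection via LiveBLAzer mixture, 2 h dark at room temperature.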

[5] = p53 small molecule agonists, cell-based qHTS assay with rat liver microsomes (AID 1963578)
Outline: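 With rat liver microsomes and NADPH present (0.5 mg/mL final each), p53RE-bla cells are treated with compound for 16 h at 37 C. LiveBLAzer detection mixture is then applied for 2 h at room temperature in the dark.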

[6] = p53 small molecule agonists, cell-based qHTS assay with human liver microsomes: qHTS cell viability counter screen (AID 1963579); also: nearly all actives have a fitted effect of over 45% in size
Outline: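 In this multiplexed counter screen, the reporter plates were subsequently treated with CellTiter-Glo so that cell viability, reflected by luminescence, could be recorded for p53RE-bla cells dosed 16 h with compounds under microsomal activation (HLM and NADPH).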

[7] = p53 small molecule agonists, cell-based qHTS assay with rat liver microsomes: qHTS cell viability counter screen (AID 1963580); also: nearly all actives have a fitted effect of over 45% in size
Outline: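 HCT-116 p53RE-bla, 4,000 cells/well, 5 h pre-incubation; cpd + rat liver microsomes 0.5 mg/mL + NADPH 0.5 mg/mL (final); 16 h, 37 C; CellTiter-Glo, 30 min RT; luminescence.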

[8] = p53 small molecule agonists, cell-based qHTS assay: qHTS cell viability counter screen (AID 1963581); also: nearly all actives have a fitted effect of over 45% in size
Outline: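 Following 5 h attachment, HCT-116 p53RE-bla cells took up compound for 16 h at 37 C; the reporter was read with B/G FRET substrate (2 h RT), and viability then via CellTiter-Glo ATP luminescence.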

[9] = p53 small molecule agonists, cell-based qHTS assay (AID 1963582; active = well fitted activation curve with a large enough effect in the signal ratio in the repeat runs, not every such curve was filed as active; the % refers to the signal ratio)
Outline: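 In this cell-based concentration-response screen, a p53 response element drives beta-lactamase; cells received DMSO-borne compounds after 5 h culture and were incubated a further 16 h before FRET substrate development.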

[10] = biological target: 5-hydroxytryptamine receptor 2A (Homo sapiens) (UniProt P28223); test: 5-hydroxytryptamine receptor 2A (HTR2A) small molecule antagonists, cell-based qHTS assay (AID 1963586); also: nearly all actives have a fitted effect of over 45% in size
Outline: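 Antagonist-mode intracellular calcium assay: DOI (4 nM) added after 5 min compound pre-incubation at room temperature to dye-loaded HTR2A-CHO cells. Fluorescence followed for 3 min, sampled every second.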

[11] = biological target: 5-hydroxytryptamine receptor 2A (Homo sapiens) (UniProt P28223); test: 5-hydroxytryptamine receptor 2A (HTR2A) small molecule agonists, cell-based qHTS assay (AID 1963587); also: nearly all actives have a fitted effect of over 30% in size
Outline: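 Kinetic calcium-flux fluorescence (2 min, 1 sec intervals) after compound addition in agonist mode. HTR2A-CHO cells were cultured 18 h, then dye-loaded 1 h at 37 C.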

[12] = biological target: Muscarinic acetylcholine receptor M1 (Homo sapiens) (UniProt P11229); test: Cholinergic receptor muscarinic 1 (CHRM1) small molecule antagonists, cell-based qHTS assay (AID 1963588); also: nearly all actives have a fitted effect of over 40% in size
Outline: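 CHRM1-CHO calcium-flux assay, antagonist mode. Cells were seeded 18 h, dye-loaded 1 h at 37 C and given compound for 5 min at RT, then acetylcholine was added at 50nM. FDSS fluorescence was read 3 min; 15 concentrations, three runs.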

[13] = biological target: Muscarinic acetylcholine receptor M1 (Homo sapiens) (UniProt P11229); test: Cholinergic receptor muscarinic 1 (CHRM1) small molecule agonists, cell-based qHTS assay (AID 1963589); also: nearly all actives have a fitted effect of over 35% in size
Outline: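 Measures agonist-induced intracellular calcium rise. Stable human CHRM1 CHO line, 1 h dye load at 37 C, compounds from DMSO, kinetic fluorescence read.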

[14] = cAMP Responsive Elements (CRE) small molecule agonists, cell-based qHTS assay (AID 1963590)
Outline: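 A CRE-responsive beta-lactamase reporter in HEK 293T cells was used. Treatment ran 3 h at 37 C; detection used LiveBLAzer B/G FRET substrate for 2 h at room temperature.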

[15] = cAMP Responsive Elements (CRE) small molecule antagonists, cell-based qHTS assay (AID 1963591; active = well fitted inhibition curve with a large enough effect in the signal ratio in the repeat runs, not every such curve was filed as active; the % refers to the signal ratio)
Outline: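 HEK293T cells carrying a CRE-driven beta-lactamase reporter receive compound and NKH477 (0.25 uM final) for 3 h. Fluorescence from LiveBLAzer B/G FRET substrate is read after 2 h at room temperature.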

[16] = biological target: Beta-2 adrenergic receptor (Homo sapiens) (UniProt P07550); test: Adrenergic beta2 receptor (ADRB2) small molecule antagonists, cell-based qHTS assay (AID 1963592); also: series mostly up to about 92 µM; nearly all actives have a fitted effect of over 50% in size
Outline: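 Cells (CHO, stable ADRB2 overexpression) incubated 18-20hr at 37C; compounds added from DMSO; agonist mix (1nM isoproterenol, 100uM IBMX, 25uM Ro-20-1724) added; 0.5hr RT; d2-cAMP and anti-cAMP-cryptate added; 1hr RT; 665/615 nm read.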

[17] = biological target: D(2) dopamine receptor (Homo sapiens) (UniProt P14416); test: Dopamine D2 receptor (DRD2) small molecule agonists, cell-based qHTS assay (AID 1963594); also: nearly all actives have a fitted effect of over 35% in size
Outline: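 cAMP accumulation in DRD2-HEK293 cells measured by HTRF after 1 h detection; compounds added 10 min before NKH477 (200nM […]) forskolin-analogue stimulation, 30 min at room temperature, with Ro20-1724 present at 0.1 mM final.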

[18] = biological target: D(2) dopamine receptor (Homo sapiens) (UniProt P14416); test: Dopamine D2 receptor (DRD2) small molecule antagonists, cell-based qHTS assay (AID 1963595; active = well fitted inhibition curve with a large enough effect in the signal ratio in the repeat runs, with a control signal flat; the % refers to the signal ratio)
Outline: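 In this cell-based antagonist screen, compounds act for 10 min at room temperature before a 30 min challenge with 12 nM quinpirole and 200 nM NKH477. cAMP is quantified by HTRF competition in DRD2-HEK293 cells containing 0.1 mM Ro20-1724.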

[19] = biological target: Beta-2 adrenergic receptor (Homo sapiens) (UniProt P07550); test: Adrenergic beta2 receptor (ADRB2) small molecule agonists, cell-based qHTS assay (AID 1963593);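 also: CHO cells stably overexpressing human ADRB2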
Outline: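 CHO cells stably over-expressing ADRB2 were plated overnight at 37C, then dosed with compounds plus a stimulation mix containing 100uM IBMX and 25uM Ro-20-1724 for 0.5hr at room temperature. cAMP was measured by HTRF competition, 1hr.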

[20] = biological target: Gonadotropin-releasing hormone receptor (Homo sapiens) (UniProt P30968); test: Human gonadotropin-releasing hormone receptor (GnRHR) small molecule agonists, calcium flux assay in GnRHR-HEK293 cells (AID 1920063); also: nearly all actives have a fitted effect of over 35% in size
Outline: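 We seeded human GnRHR-expressing HEK293 cells for 18 hours, loaded them with calcium dye for an hour at 37 C, added test compounds, and recorded fluorescence intensity kinetically for three minutes.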

Measured: Potency

Sequence of Muscarinic acetylcholine receptor M1 (Homo sapiens) (P11229 whole entry, looked up): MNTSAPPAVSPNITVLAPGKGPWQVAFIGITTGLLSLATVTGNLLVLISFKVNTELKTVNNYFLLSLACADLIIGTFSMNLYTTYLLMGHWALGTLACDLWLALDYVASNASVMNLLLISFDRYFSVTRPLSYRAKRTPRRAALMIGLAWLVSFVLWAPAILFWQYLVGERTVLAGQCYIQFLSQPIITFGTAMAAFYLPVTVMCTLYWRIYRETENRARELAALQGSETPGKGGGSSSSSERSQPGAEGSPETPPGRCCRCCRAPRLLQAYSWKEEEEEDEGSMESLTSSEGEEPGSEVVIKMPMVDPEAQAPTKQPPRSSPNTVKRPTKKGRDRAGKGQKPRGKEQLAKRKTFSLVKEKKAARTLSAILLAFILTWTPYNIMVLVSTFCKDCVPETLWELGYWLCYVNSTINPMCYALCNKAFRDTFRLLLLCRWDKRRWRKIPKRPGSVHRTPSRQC
Sequence of D(2) dopamine receptor (Homo sapiens) (P14416 whole entry, looked up): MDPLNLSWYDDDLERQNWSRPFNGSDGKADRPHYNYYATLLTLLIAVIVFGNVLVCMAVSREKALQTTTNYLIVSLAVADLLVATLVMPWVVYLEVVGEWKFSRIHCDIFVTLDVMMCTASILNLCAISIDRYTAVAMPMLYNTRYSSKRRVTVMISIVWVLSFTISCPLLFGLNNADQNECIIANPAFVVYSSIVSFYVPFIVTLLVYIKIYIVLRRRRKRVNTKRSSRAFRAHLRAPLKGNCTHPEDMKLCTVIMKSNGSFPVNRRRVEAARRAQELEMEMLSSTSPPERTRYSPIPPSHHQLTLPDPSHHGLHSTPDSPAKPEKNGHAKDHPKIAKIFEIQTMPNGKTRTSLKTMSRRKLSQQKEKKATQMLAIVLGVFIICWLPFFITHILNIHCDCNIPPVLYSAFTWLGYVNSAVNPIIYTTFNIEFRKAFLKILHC
Sequence of Beta-2 adrenergic receptor (Homo sapiens) (P07550 whole entry, looked up): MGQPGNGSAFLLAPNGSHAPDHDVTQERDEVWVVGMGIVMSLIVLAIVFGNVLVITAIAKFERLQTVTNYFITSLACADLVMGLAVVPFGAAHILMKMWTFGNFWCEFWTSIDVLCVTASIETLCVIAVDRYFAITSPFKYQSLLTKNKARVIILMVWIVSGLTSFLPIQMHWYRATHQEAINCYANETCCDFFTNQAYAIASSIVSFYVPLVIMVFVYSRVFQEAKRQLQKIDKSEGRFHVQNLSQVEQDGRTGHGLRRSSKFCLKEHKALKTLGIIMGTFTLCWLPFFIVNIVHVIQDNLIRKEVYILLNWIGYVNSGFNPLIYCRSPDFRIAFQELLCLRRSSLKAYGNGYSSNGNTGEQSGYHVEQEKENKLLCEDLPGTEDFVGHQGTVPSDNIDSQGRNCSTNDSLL
Sequence of 5-hydroxytryptamine receptor 2A (Homo sapiens) (P28223 whole entry, looked up): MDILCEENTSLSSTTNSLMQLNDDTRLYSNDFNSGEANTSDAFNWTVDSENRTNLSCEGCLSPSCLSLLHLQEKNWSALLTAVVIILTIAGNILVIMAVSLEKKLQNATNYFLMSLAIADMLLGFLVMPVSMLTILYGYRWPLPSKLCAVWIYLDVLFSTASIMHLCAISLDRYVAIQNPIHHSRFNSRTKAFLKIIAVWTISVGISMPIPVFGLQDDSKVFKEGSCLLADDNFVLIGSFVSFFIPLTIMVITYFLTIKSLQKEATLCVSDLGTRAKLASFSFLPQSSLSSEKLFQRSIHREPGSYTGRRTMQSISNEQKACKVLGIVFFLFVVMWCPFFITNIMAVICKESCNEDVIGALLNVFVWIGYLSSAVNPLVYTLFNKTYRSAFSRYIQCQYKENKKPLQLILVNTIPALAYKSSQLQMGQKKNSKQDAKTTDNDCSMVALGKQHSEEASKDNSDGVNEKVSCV
Sequence of Gonadotropin-releasing hormone receptor (Homo sapiens) (P30968 whole entry, looked up): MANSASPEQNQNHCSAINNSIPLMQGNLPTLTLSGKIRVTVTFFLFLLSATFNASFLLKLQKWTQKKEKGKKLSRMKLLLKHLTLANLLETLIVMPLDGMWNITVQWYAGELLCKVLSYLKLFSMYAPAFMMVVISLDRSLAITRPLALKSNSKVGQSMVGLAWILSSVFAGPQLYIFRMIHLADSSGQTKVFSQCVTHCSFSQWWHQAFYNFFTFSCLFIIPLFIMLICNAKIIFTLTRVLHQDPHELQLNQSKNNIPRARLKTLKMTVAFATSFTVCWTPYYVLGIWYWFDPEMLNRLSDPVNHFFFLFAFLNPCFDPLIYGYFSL

COc1cccc(OC)c1O
inactive: [1] | [2] | [3] | [4] | [5] | [6] | [7] | [8] | [9] | [10] | [11] | [12] | [13] | [14] | [15] | [16] | [17] | [18]

COc1ccc(C(=O)CC(=O)c2ccc(C(C)(C)C)cc2)cc1
inactive: [1] | [2] | [3] | [4] | [5] | [6] | [7] | [8] | [9] | [10] | [11] | [12] | [13] | [14] | [15] | [16] | [19] | [17] | [18]

CC(C)=O
inactive: [1] | [2] | [3] | [4] | [5] | [6] | [7] | [8] | [9] | [10] | [11] | [12] | [13] | [14] | [15] | [16] | [19] | [18]

CCCCN(CCO)CCO
inactive: [1] | [2] | [20] | [4] | [5] | [6] | [7] | [8] | [9] | [10] | [11] | [13] | [14] | [15] | [16] | [19] | [17] | [18]

Cc1ccc2c(ccc3ccccc32)c1
inactive: [1] | [2] | [3] | [4] | [5] | [6] | [7] | [8] | [9] | [10] | [11] | [12] | [13] | [14] | [15] | [16] | [19] | [17] | [18]

NC(=O)NNC(N)=O
inactive: [1] | [2] | [3] | [4] | [5] | [6] | [7] | [8] | [9] | [10] | [11] | [12] | [13] | [14] | [15] | [19] | [17]

CCOC(=O)c1ccc(OCCN2C[C@H](O)[C@@H](O)[C@H](O)[C@H]2CO)cc1
inactive: [1] | [2] | [20] | [4] | [5] | [6] | [7] | [8] | [9] | [11] | [12] | [13] | [14] | [15] | [16] | [19] | [17] | [18]
